These results are taken from PubChem BioAssay (Tox21).

The target in assay [1] is Thyrotropin receptor (Homo sapiens) (UniProt P16473). The experiment in a line: qHTS assay to identify small molecule agonists of the thyroid stimulating hormone receptor (TSHR) signaling pathway (AID 1224843; calls by dose curve; further: nearly all actives have a fitted effect of over 45% in size; further: potency means the concentration at half of the fitted maximal effect). In short, it runs like this: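 Cell line HEK293 with TSHR; density 800/well. Exposure 30 min RT. Readout HTRF cAMP (cAMP-d2/anti-cAMP-cryptate), 1 h RT before reading.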
On the technique in general: Quantitative high-throughput screening tests each substance at several concentrations.

Assay [2] can be described thus: qHTS assay to identify small molecule agonists of H2AX (AID 1224845; active means well fitted activation curve with a large enough effect in the signal ratio in the repeat runs, not every such curve was filed as active; the % refers to the signal ratio). In short, it runs like this: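 Wild-type CHO-K1 cells plated overnight, then exposed 3 hr at 37C to compounds at 15 concentrations (0.76% DMSO). Lysed, then HTRF anti-pH2AX(S139)-cryptate/anti-H2AX-d2 detection after 24 hr at room temperature; emissions 665 and 620 nm.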
Assay [3] is described as follows: qHTS assay to identify small molecule agonists of the hypoxia (HIF-1) signaling pathway (AID 1224846; active means well fitted activation curve with a large enough effect in the signal ratio in the repeat runs, not every such curve was filed as active; the % refers to the signal ratio). In short, it runs like this:
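Cell line: CellSensor HRE-bla ME-180; 2,000 cells/well; 0.5% dialyzed FBS; 5 h preincubation; DMSO compound pin transfer; 17 h, 37C, 5% CO2; CCF4-AM added; bla FRET signal scored for activation.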

Assay [4] in a line: qHTS assay to identify small molecule agonists of H2AX - cell viability counter screen (AID 1224847; calls by dose curve; further: top concentration of the series differs between compounds; nearly all actives have a fitted effect of over 30% in size). In short, it runs like this:
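Viability of CHO-K1 (wild type) cells after 3 hr compound exposure was measured by CellTiter-Glo luminescence.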

The nature of assay [5]: qHTS assay to identify small molecule antagonists of the estrogen related receptor (ERR) signaling pathway from Tox21 library (AID 1224848). Further: nearly all actives have a fitted effect of over 50% in size. In short, it runs like this:
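Screening used an ERR reporter line supplied by NTP, exposed for 18 h at 37 C to library compounds delivered in DMSO. Signal was luciferase luminescence developed with ONE-Glo at room temperature for 30 min.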

Assay [6] can be described thus: qHTS assay to identify small molecule agonists of the estrogen related receptor (ERR) signaling pathway from Tox21 library (AID 1224849; calls by dose curve; further: nearly all actives have a fitted effect of over 15% in size). Conditions: ERR reporter cell line, ONE-Glo luciferase, 18 h; at 92.4 µM (top of the series) unless noted. Put shortly: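 ERR cells, 6 h pre-incubation 37 C/5% CO2; cpd in DMSO pinned; 18 h 37 C; ONE-Glo added, 30 min RT; luminescence read. Agonist mode, qHTS.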

A short description of assay [7]: qHTS RealTime-Glo MT Cell Viability Assay in HepG2 cells - 24 hour (AID 1224867). Further: nearly all actives have a fitted effect of over 50% in size. Put shortly:
(§1)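 HepG2 suspension premixed with RealTime-Glo reagents is plated at 600 cells per well and left 5 h at 37 C/5% CO2. Compounds in DMSO then go in, and bioluminescence reflecting viable cell number is recorded over 40 h.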

Assay [8] in a line: A CellTox Green Cytotoxicity Assay to monitor cytotoxicity in HEK293 cells - 0 hour (AID 1224869). Further: nearly all actives have a fitted effect of over 50% in size. Put shortly:
(§2)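 Nonlytic real-time cytotoxicity: HEK293 + CellTox Green reagent plated, 5 h preincubation, pintool compound addition (23 nL in DMSO), 37 C for 40 h, fluorescence measured at successive time points.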

Assay [9] in a line: qHTS RealTime-Glo MT Cell Viability Assay in HepG2 cells - 40 hour (AID 1224870). Further: nearly all actives have a fitted effect of over 50% in size. Put shortly:
(§3)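 HepG2 cells mixed with RealTime-Glo MT reagents (NanoLuc plus cell-permeant prosubstrate) were seeded at 600 cells/well, incubated 5 h at 37 C/5% CO2, then pinned with compounds in DMSO; nonlytic luminescence tracked viability during 40 h treatment.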

The nature of assay [10]: A CellTox Green Cytotoxicity Assay to monitor cytotoxicity in HEK293 cells - 40 hour (AID 1224871). Further: nearly all actives have a fitted effect of over 45% in size. Put shortly:
as §2

Assay [11] is described as follows: qHTS RealTime-Glo MT Cell Viability Assay in HEK293 cells - 16 hour (AID 1224872). Put shortly: (§4)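 Reads taken at 0, 8, 16, 24, 32 and 40 h from the same wells. HEK293 cells (600/well) carried RealTime-Glo reagents from seeding, with compound added after a 5 h settle at 37 C.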
Assay [12] can be described thus: qHTS RealTime-Glo MT Cell Viability Assay in HepG2 cells - 8 hour (AID 1224873). Further: nearly all actives have a fitted effect of over 55% in size. Put shortly:
as §3

The nature of assay [13]: qHTS RealTime-Glo MT Cell Viability Assay in HEK293 cells - 40 hour (AID 1224874). Further: nearly all actives have a fitted effect of over 50% in size. Conditions: RealTime-Glo luminescence; max response: stronger effect = lower value. Put shortly: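 Cells were seeded together with NanoLuc luciferase and a prosubstrate that viable cells reduce to a luciferase substrate. After a 5 h incubation at 37 C/5% CO2, compounds were added and luminescence was measured repeatedly during 40 h of treatment.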

The nature of assay [14]: A CellTox Green Cytotoxicity Assay to monitor cytotoxicity in HEK293 cells - 24 hour (AID 1224875). Further: nearly all actives have a fitted effect of over 45% in size. In short, it runs like this: as §2
Assay [15] in a line: A CellTox Green Cytotoxicity Assay to monitor cytotoxicity in HepG2 cells - 16 hour (AID 1224876). Further: nearly all actives have a fitted effect of over 45% in size. In short, it runs like this:
(§5)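 Read-out is fluorescence of a cyanine dye excluded from live cells that stains DNA of dead HepG2 cells, with signal proportional to cytotoxicity. Plates were read at 0, 8, 16, 24, 32 and 40 h after compound addition.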

Assay [16] can be described thus: qHTS RealTime-Glo MT Cell Viability Assay in HepG2 cells - 32 hour (AID 1224877). Further: nearly all actives have a fitted effect of over 55% in size. In short, it runs like this: as §1
A short description of assay [17]: A CellTox Green Cytotoxicity Assay to monitor cytotoxicity in HepG2 cells - 24 hour (AID 1224878). Further: nearly all actives have a fitted effect of over 45% in size. In short, it runs like this: as §5
Assay [18] in a line: A CellTox Green Cytotoxicity Assay to monitor cytotoxicity in HepG2 cells - 40 hour (AID 1224879). Further: nearly all actives have a fitted effect of over 40% in size. In short, it runs like this: as §5
Assay [19] can be described thus: qHTS RealTime-Glo MT Cell Viability Assay in HEK293 cells - 32 hour (AID 1224868). Put shortly:
as §4

A number with no mark means an inactive call. Inconclusive results are not listed. The source made the active and inactive calls. Unless noted, the call rests on the fitted dose curve; in most records, active means well fitted curve in the direction sought with a large enough effect in the repeat runs; inconclusive means weak or mixed curves; inactive means no such curve, though single readings can be large; an effect the other way counts as inactive or inconclusive.
On the % scale 0 is the no-effect control and ±100 the full control effect.

Sequence of Thyrotropin receptor (Homo sapiens) (P16473 whole entry, looked up): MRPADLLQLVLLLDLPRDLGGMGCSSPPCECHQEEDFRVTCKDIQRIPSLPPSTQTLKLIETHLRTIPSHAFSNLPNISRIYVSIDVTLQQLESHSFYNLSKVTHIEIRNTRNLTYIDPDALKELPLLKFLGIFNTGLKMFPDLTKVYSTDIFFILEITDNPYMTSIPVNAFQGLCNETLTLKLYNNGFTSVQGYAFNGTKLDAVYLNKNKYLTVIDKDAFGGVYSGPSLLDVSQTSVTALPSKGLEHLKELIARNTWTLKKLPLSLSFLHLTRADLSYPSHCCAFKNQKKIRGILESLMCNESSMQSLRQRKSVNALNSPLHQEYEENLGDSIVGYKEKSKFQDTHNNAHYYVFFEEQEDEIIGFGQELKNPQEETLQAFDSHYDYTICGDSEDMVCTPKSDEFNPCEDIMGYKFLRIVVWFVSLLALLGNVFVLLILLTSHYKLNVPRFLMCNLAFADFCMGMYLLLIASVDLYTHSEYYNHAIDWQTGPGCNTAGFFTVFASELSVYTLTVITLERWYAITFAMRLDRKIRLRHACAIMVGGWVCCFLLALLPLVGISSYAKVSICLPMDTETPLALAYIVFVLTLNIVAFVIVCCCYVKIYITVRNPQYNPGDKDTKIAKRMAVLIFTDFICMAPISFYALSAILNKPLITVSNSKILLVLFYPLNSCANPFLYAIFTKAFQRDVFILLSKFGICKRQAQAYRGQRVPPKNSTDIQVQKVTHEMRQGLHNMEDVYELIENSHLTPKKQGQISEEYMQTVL

With `CCCC[N+](=O)[O-]`, the Potency entry in assay [1], in assay [4], in assay [5], in [7], in assay [9] and in assay [10] was “inactive” throughout. For the same compound, the Potency entry in assay [11], in assay [14], in [15], in [16], in assay [17] and in assay [18] was “inactive” in each case. For the same compound, the outcome in assay [2], in assay [3], in assay [8] and in [12] was inactive. Further, the activity change, positive = activation in assay [6] was -0.684%. Moreover, the max response in assay [13] is 1.79%.

On to `O=C(Cl)CCl`, for which the Potency entry in assay [1], in assay [4], in assay [7], in assay [19], in [9] and in assay [10] was “inactive” in each case. The Potency result in assay [11], in [14], in assay [15], in assay [16] and in [17] was “inactive” each time. Besides, the outcome in [2], in [3], in assay [8] and in [12] was inactive. In [13], the max response is 0.179%.

For the compound `CC(C)(C)NC[C@H](O)c1ccc(O)cc1Cl`, in assay [1], the Potency is 8.4 nM (active). Moreover, the compound was called inactive in [2], in assay [3], in [8] and in [12]. Further, the Potency result in assay [4], in assay [5], in assay [7], in assay [9], in assay [10] and in assay [11] was “inactive” throughout. For the same compound, the Potency result in assay [14], in assay [15], in assay [16], in [17] and in assay [18] was “inactive” in each case. Also, the activity change, positive = activation in assay [6] was 0.107% [at 42.5 µM]. In addition, the max response in assay [13] was 4.05%.

As for `CC[C@H](O)C(C[C@H](C)N(C)C)(c1ccccc1)c1ccccc1`, the Potency entry in [1], in [7], in assay [9], in assay [10], in [11] and in [14] was “inactive” each time. The Potency result in assay [15], in assay [16], in assay [17] and in assay [18] was “inactive” in each case. Also, the call in assay [2], in assay [8] and in assay [12] was inactive.

As to `Cn1c(CCCC(=O)O)nc2cc(N(CCCl)CCCl)ccc21`, the Potency entry in assay [1], in assay [4], in [5], in assay [7], in [9] and in assay [10] was “inactive” in each case. For the same compound, the Potency entry in assay [11], in assay [14], in assay [15], in [16], in assay [17] and in [18] was “inactive” each time. Further, the compound was called inactive in assay [2], in [3], in [8] and in assay [12]. Moreover, the activity change, positive = activation in assay [6] was -8.11% [at 42.5 µM]. Besides, the max response in assay [13] was 1.4%.

For `CC(C)N(Cc1ccccc1)C(=O)C(C)(C)C`, the Potency result in assay [1], in [7], in assay [19], in assay [9], in [10] and in assay [14] was “inactive” throughout. Further, the Potency result in assay [15] and in assay [16] was “inactive” throughout. The compound was classed as inactive in assay [3], in [8] and in [12]. Besides, the max response in assay [13] was -9.28%.

In the case of `CCCOc1nn(C(=O)NS(=O)(=O)c2ccccc2C(=O)OC)c(=O)n1C`, the Potency result in assay [1], in assay [4], in [7], in [19], in [9] and in [10] was “inactive” throughout. Besides, the Potency entry in [14], in assay [15], in assay [16], in assay [17] and in [18] was “inactive” each time. Besides, the outcome in assay [3], in assay [8] and in [12] was inactive. For the same compound, the max response in assay [13] was 22.1%.

Turning to `BrCc1ccc(Br)cc1`, the Potency entry in assay [1], in assay [4], in assay [7], in assay [19], in assay [9] and in assay [10] was “inactive” in each case. For the same compound, the Potency entry in assay [11], in [14], in [15], in [16], in assay [17] and in assay [18] was “inactive” each time. In addition, the outcome in assay [2], in assay [3], in assay [8] and in assay [12] was inactive. For the same compound, the max response in assay [13] was 4.4%.

`OP(O)c1ccccc1`: the Potency result in assay [1], in assay [4], in assay [5], in assay [7], in assay [19] and in assay [9] was “inactive” each time. Besides, the Potency entry in [10], in assay [11], in assay [14], in [15], in assay [16] and in assay [17] was “inactive” each time. Further, the Potency entry in [18] is “inactive”. For the same compound, the result in assay [2], in [3], in [8] and in assay [12] was inactive. In addition, the activity change, positive = activation in assay [6] was 1.75%. In addition, in [13], the max response is 9.39%.

Turning to `CCN[C@@H](C)Cc1cccc(C(F)(F)F)c1`, the Potency result in [1], in assay [4], in assay [7], in assay [9], in assay [10] and in assay [14] was “inactive” each time. In addition, the Potency entry in assay [15], in assay [16] and in assay [17] was “inactive” each time. The outcome in [3], in assay [8] and in assay [12] was inactive. For the same compound, the max response in assay [13] is 2.94%.

Turning to `O=c1[nH]c2ccccc2n1C1CCNCC1`, the Potency result in assay [1], in assay [4], in assay [7], in assay [19], in assay [9] and in assay [10] was “inactive” in each case. Besides, the Potency result in [11], in assay [14], in assay [15], in assay [16], in assay [17] and in [18] was “inactive” throughout. For the same compound, the compound was classed as inactive in [2], in [3], in assay [8] and in assay [12]. Further, the max response in [13] is 2.11%.

In the case of `C=CCc1cc(OC)c2c(c1)OCO2`, the Potency result in assay [1], in [4], in assay [7], in assay [19], in assay [9] and in assay [15] was “inactive” in each case. Besides, the Potency result in [16], in assay [17] and in assay [18] was “inactive” each time. Also, the result in assay [2], in assay [3], in assay [8] and in assay [12] was inactive. Moreover, the max response in assay [13] is 8.43%.

For `CC1N=C(N)OC1c1ccccc1` (stereo unspecified), the Potency entry in assay [1], in assay [4], in [7], in assay [19], in [9] and in assay [10] was “inactive” each time. Further, the Potency entry in [11], in assay [14], in [15], in [16], in assay [17] and in assay [18] was “inactive” in each case. Further, the outcome in [2], in assay [8] and in [12] was inactive.

Take `O=C(Cl)C(Cl)(Cl)Cl`: the Potency result in assay [1], in assay [4], in [7], in [19], in assay [9] and in [10] was “inactive” each time. Also, the Potency result in assay [11], in assay [14], in assay [15], in [16], in assay [17] and in [18] was “inactive” each time. In addition, the compound was called inactive in [2], in [3], in assay [8] and in assay [12].
